Results published in the supplement of paper PMC10849652.
Of roughly 7,900 targets only a part is listed; those with a hit were picked by preference. About 0.6% of all pairs of compound and target were hits. Values without a mark were called inactive.

Key:
Assay in all cases: log2 fold change, soluble protein after heating vs DMSO (PISA); higher = thermal stabilisation; K562 cells, 10 uM, 30 min; active = over 0.2 and 3.5 SD of the protein, either way, in both replicates (recomputed)
[1] = compound: CC[C@@H]1C(=O)N(C)c2cnc(Nc3ccc(C(=O)NC4CCN(C)CC4)cc3OC)nc2N1C1CCCC1
Summary of the method: (§1)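 Aliquots of K562 cells (2×10^6 cells/mL) treated with 10 μM compound for 30 min were heated for 3 min over 48°C-58°C. After pooling and extraction in PBS with 0.5% NP-40 at 4°C, soluble protein from a 21,000xg, 90 min spin was quantified by TMTpro 16plex LC-MS/MS with channel sums equalised. Thermal stability is expressed against control samples, from duplicates, as a log2 fold change.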

volasertib = compound: CC[C@@H]1C(=O)N(C)c2cnc(Nc3ccc(C(=O)N[C@H]4CC[C@H](N5CCN(CC6CC6)CC5)CC4)cc3OC)nc2N1C(C)C [volasertib]
Summary of the method: as §1

[2] = compound: CC[C@H](C)N1C=C(C2=C(C=C(C=C21)C3=CN=C(C=C3)N4CCNCC4)C(=O)NCC5=C(C=C(NC5=O)C)C)C
Summary of the method: as §1

epoxomicin = compound: CC[C@H](C)[C@@H](C(=O)N[C@@H]([C@@H](C)O)C(=O)N[C@@H](CC(C)C)C(=O)[C@]1(CO1)C)NC(=O)[C@H]([C@@H](C)CC)N(C)C(=O)C [epoxomicin]
Summary of the method: as §1

[3] = compound: CCn1c(C(=O)N(C2CC2)C2CC2)cc2c3c(ncn3C)c(Nc3cc(C)n(C)n3)nc21
Summary of the method: as §1

[4] = compound: CCn1cc(-c2ccnc3[nH]c(-c4cccc(CN(C)C)c4)cc23)c(-c2ccc(NC(=O)N(C)C)cc2)n1
Summary of the method: as §1

[5] = compound: CN(C)CC(=O)Nc1ccc2[nH]c(=O)c3ccccc3c2c1
Summary of the method: as §1

rosiglitazone = compound: CN(CCOC1=CC=C(C=C1)C[C@H]2C(=O)NC(=O)S2)C3=CC=CC=N3 (racemic) [rosiglitazone]
Summary of the method: as §1

[6] = compound: CN1C2=C(C3=C1C(=O)N(N=C3)CC4=CC(=CC=C4)N)SC(=C2)S(=O)C
Summary of the method: as §1

[7] = compound: CN1CCC(CNc2ccc3ncc(-c4cccc(OC(F)(F)F)c4)n3n2)CC1
Summary of the method: as §1

saracatinib = compound: CN1CCN(CCOc2cc(OC3CCOCC3)c3c(Nc4c(Cl)ccc5c4OCO5)ncnc3c2)CC1 [saracatinib]
Summary of the method: as §1

sotrastaurin = compound: CN1CCN(c2nc(C3=C(c4c[nH]c5ccccc45)C(=O)NC3=O)c3ccccc3n2)CC1 [sotrastaurin]
Summary of the method: as §1

alvocidib = compound: CN1CC[C@H](c2c(O)cc(O)c3c(=O)cc(-c4ccccc4Cl)oc23)[C@H](O)C1 [alvocidib]
Summary of the method: as §1

Tubastatin A = compound: CN1CCc2c(c3ccccc3n2Cc2ccc(C(=O)NO)cc2)C1 [Tubastatin A]
Summary of the method: as §1

[8] = compound: CNC(=O)C1=CC=CC=C1NC2=NC(=NC=C2Cl)NC3=C(C=C(C=C3)N4CCOCC4)OC
Summary of the method: as §1

defactinib = compound: CNC(=O)c1ccc(Nc2ncc(C(F)(F)F)c(NCc3nccnc3N(C)S(C)(=O)=O)n2)cc1 [defactinib]
Summary of the method: as §1

rucaparib = compound: CNCc1ccc(-c2[nH]c3cc(F)cc4c3c2CCNC4=O)cc1 [rucaparib]
Summary of the method: as §1

[9] = compound: CNc1nc(-c2ccc3c(N)n[nH]c3c2)cc(N2C[C@@H](C(=O)NC3CCCCC3)CC[C@H]2C)n1
Summary of the method: as §1

encorafenib = compound: COC(=O)N[C@@H](C)CNc1nccc(-c2cn(C(C)C)nc2-c2cc(Cl)cc(NS(C)(=O)=O)c2F)n1 [encorafenib]
Summary of the method: as §1

[10] = compound: COC(=O)[C@H](CCSC)NC(=O)C1=C(C=C(C=C1)NC[C@H](CS)N)C2=CC=CC=C2
Summary of the method: as §1

UniProt P53609, sequence (P53609 whole entry, looked up): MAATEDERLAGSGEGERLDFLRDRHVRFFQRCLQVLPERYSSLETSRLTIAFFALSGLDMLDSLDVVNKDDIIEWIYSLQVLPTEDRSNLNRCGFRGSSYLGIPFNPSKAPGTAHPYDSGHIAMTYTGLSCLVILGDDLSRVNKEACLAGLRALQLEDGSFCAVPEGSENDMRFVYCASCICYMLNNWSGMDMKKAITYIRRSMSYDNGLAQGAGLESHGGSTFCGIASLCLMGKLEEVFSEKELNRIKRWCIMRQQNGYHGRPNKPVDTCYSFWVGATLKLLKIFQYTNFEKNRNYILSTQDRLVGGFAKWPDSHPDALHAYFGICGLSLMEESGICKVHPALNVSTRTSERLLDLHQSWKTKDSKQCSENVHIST
UniProt O95453, sequence (O95453 whole entry, looked up): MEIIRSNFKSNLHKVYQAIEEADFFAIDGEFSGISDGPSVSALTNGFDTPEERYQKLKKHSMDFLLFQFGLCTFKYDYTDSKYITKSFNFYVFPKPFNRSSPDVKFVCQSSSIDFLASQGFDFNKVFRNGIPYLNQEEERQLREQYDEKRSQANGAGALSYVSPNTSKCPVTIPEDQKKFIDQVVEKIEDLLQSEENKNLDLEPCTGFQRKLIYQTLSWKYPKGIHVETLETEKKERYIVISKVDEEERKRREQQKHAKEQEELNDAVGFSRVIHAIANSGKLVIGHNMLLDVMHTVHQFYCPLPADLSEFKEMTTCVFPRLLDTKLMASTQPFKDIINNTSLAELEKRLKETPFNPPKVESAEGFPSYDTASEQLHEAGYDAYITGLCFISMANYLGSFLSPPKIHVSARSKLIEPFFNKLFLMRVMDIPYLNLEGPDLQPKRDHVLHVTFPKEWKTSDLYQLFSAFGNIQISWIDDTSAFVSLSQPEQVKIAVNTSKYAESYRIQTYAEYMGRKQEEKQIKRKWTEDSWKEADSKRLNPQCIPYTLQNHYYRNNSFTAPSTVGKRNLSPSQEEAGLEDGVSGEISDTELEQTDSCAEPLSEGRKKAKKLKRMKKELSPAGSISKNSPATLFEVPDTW
UniProt Q15185, sequence (Q15185 whole entry, looked up): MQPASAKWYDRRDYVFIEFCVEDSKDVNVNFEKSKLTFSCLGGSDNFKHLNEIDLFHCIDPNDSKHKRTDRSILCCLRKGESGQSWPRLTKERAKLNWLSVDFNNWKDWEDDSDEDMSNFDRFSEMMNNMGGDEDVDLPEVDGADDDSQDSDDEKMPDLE
UniProt O43164, sequence (O43164 whole entry, looked up): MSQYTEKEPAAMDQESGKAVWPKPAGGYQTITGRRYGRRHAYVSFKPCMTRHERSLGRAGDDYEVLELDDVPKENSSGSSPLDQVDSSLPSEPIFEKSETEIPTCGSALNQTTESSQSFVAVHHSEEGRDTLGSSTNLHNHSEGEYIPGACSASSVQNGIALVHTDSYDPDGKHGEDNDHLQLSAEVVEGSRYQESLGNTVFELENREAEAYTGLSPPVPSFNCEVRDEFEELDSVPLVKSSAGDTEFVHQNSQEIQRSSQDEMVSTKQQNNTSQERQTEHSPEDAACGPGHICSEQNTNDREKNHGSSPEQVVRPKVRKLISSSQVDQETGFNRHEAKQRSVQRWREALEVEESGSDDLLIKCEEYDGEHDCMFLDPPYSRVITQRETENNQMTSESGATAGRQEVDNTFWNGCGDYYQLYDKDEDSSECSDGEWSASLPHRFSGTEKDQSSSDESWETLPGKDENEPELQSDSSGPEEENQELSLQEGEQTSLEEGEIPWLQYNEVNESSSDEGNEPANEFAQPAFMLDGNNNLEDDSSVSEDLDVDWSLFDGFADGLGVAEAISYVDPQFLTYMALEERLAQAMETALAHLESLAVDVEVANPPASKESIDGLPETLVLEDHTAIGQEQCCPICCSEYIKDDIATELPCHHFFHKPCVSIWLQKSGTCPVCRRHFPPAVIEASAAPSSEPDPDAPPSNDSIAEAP
UniProt Q8IV08, sequence (Q8IV08 whole entry, looked up): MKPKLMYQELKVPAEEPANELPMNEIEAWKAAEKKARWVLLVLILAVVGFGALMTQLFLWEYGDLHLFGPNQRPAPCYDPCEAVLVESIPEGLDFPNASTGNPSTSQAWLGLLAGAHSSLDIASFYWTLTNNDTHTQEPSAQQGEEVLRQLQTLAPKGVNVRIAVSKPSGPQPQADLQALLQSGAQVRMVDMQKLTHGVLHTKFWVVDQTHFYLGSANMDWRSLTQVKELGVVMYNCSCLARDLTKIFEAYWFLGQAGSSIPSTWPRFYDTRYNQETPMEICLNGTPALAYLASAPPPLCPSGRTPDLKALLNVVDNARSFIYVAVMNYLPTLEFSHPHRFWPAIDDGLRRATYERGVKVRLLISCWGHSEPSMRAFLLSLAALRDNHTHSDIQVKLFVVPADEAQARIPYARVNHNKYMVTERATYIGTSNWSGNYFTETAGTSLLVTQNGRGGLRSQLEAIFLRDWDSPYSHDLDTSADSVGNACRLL
UniProt O43741, sequence (O43741 whole entry, looked up): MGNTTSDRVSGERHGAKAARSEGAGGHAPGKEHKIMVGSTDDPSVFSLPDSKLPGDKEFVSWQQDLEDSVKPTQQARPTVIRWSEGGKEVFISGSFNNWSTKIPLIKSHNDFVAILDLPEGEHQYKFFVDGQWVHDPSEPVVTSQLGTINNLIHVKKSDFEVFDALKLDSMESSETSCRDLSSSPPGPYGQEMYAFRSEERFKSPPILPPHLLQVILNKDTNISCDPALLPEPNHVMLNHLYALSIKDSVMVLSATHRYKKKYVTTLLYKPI
UniProt Q13131, sequence (Q13131 whole entry, looked up): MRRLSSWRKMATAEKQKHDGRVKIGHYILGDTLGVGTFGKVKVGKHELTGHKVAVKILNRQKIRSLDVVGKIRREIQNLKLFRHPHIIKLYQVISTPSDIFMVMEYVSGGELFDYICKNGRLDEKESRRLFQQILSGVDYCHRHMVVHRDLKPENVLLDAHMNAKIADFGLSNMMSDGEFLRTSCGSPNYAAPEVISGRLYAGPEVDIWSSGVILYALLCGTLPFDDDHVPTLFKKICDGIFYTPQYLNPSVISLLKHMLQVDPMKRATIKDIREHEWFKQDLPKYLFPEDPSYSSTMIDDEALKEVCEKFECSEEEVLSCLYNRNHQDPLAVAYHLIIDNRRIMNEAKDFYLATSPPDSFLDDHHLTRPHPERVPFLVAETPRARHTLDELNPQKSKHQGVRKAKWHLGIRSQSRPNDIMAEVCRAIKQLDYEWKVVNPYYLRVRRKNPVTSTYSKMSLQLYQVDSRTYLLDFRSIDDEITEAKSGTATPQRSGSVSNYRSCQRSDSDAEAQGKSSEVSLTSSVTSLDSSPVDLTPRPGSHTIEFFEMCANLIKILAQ
UniProt Q02156, sequence (Q02156 whole entry, looked up): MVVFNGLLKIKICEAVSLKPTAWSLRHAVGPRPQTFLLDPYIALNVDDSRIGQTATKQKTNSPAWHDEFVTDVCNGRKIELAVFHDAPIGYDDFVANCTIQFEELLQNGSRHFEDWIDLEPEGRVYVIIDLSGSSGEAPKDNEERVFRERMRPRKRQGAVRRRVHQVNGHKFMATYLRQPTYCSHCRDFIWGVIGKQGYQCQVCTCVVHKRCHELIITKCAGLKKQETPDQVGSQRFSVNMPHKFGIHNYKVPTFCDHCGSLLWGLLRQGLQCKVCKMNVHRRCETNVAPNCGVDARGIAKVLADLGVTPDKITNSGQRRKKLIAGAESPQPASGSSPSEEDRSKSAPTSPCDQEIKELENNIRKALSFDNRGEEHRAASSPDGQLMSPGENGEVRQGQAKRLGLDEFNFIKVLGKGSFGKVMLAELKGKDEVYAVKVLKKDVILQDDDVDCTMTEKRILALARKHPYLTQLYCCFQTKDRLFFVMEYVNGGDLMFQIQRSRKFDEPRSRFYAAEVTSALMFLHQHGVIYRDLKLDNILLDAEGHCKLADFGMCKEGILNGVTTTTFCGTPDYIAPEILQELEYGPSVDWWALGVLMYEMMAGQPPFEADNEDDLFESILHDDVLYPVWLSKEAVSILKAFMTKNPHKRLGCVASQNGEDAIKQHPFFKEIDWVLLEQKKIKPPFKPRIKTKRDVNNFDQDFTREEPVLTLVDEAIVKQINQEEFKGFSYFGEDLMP

Target	log2 fold change [1]	log2 fold change (volasertib)	log2 fold change [2]	log2 fold change (epoxomicin)	log2 fold change [3]	log2 fold change [4]	log2 fold change [5]	log2 fold change (rosiglitazone)	log2 fold change [6]	log2 fold change [7]	log2 fold change (saracatinib)	log2 fold change (sotrastaurin)	log2 fold change (alvocidib)	log2 fold change (Tubastatin A)	log2 fold change [8]	log2 fold change (defactinib)	log2 fold change (rucaparib)	log2 fold change [9]	log2 fold change (encorafenib)	log2 fold change [10]
PTGES3 (UniProt Q15185)	-0.21	-0.504 (active)	0.096	0.041	0	-0.11	0.049	0.048	-0.045	-0.134	-0.023	-0.057	-0.215	0.023	0.088	-0.205	-0.059	0.034	0.032	-0.068
PJA2 (UniProt O43164)	-0.007	0.001	0.014	0.202	0.055	0.066	-0.051	0.004	-0.001	-0.156	-0.057	-0.014	0.054	0.061	-0.013	-0.003	0.004	-0.053	-0.003	0.049
PRKAB2 (UniProt O43741)	0.085	-0.185	0.022	0.205	0.013	-0.089	0.067	0.044	0.043	-0.247	-0.064	-0.077	-0.094	0.039	-0.159	-0.084	-0.371	-0.022	0.118	-0.036
PARN (UniProt O95453)	-0.146	-0.401 (active)	0.059	0.051	-0.021	-0.076	0.017	0.017	-0.057	-0.196	-0.013	-0.008	-0.118	-0.017	0.02	-0.141	0.079	-0.022	0.04	0.014
PLD3 (UniProt Q8IV08)	-0.369 (active)	-0.437 (active)	-0.038	0.041	0.052	0.035	0.014	-0.007	-0.027	-0.488 (active)	0.034	0.013	-0.024	0.004	0.016	-0.005	-0.094	-0.037	0.007	0.009
PRKAA1 isoform 2 (UniProt Q13131)	-0.035	-0.154	0.04	0.017	-0.026	-0.052	-0.007	0.016	0.001	-0.254 (active)	0.027	0.033	-0.032	-0.015	-0.19	-0.048	-0.006	-0.047	0.02	-0.004
PRKCE (UniProt Q02156)	-0.051	-0.125	0.099	0.036	-0.054	-0.067	0.036	0.068	-0.106	-0.16	-0.02	-0.425 (active)	-0.143	-0.052	0.075	-0.133	-0.043	0.006	0.037	-0.06
PGGT1B (UniProt P53609)	0.056	0.098	0.004	-0.011	0.031	-0.026	-0.009	0.032	-0.101	-0.008	0	0.121	-0.014	-0.047	-0.025	0.001	-0.032	-0.017	0.013	0.227 (active)
